“And” between values parts separate entries of the source, which are not always exact repeats. Equal entries are not always repeated. Results filed as inconclusive are left out. The source made the active and inactive calls. Unless noted, calls follow the shape of the dose curve; as a rule, active = well fitted curve in the direction sought with a large enough effect; inconclusive = small, poorly fitted or top-dose-only effect, or another doubt; inactive = no such curve, though single readings can be large; an effect the other way counts as inactive or inconclusive.
Columns and labels:
[1] = biological target: Voltage-gated inwardly rectifying potassium channel KCNH2 (Homo sapiens) (UniProt Q12809); assay: qHTS Assay for Small Molecule Inhibitors of the Human hERG Channel Activity (AID 588834);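 also: lower thallium flux fluorescence means stronger hERG block; nearly all actives have a fitted effect of over 50% in size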; also: potency is read from the fitted curve at half-maximal effect
Sequence of Voltage-gated inwardly rectifying potassium channel KCNH2 (Homo sapiens) (Q12809 whole entry, looked up): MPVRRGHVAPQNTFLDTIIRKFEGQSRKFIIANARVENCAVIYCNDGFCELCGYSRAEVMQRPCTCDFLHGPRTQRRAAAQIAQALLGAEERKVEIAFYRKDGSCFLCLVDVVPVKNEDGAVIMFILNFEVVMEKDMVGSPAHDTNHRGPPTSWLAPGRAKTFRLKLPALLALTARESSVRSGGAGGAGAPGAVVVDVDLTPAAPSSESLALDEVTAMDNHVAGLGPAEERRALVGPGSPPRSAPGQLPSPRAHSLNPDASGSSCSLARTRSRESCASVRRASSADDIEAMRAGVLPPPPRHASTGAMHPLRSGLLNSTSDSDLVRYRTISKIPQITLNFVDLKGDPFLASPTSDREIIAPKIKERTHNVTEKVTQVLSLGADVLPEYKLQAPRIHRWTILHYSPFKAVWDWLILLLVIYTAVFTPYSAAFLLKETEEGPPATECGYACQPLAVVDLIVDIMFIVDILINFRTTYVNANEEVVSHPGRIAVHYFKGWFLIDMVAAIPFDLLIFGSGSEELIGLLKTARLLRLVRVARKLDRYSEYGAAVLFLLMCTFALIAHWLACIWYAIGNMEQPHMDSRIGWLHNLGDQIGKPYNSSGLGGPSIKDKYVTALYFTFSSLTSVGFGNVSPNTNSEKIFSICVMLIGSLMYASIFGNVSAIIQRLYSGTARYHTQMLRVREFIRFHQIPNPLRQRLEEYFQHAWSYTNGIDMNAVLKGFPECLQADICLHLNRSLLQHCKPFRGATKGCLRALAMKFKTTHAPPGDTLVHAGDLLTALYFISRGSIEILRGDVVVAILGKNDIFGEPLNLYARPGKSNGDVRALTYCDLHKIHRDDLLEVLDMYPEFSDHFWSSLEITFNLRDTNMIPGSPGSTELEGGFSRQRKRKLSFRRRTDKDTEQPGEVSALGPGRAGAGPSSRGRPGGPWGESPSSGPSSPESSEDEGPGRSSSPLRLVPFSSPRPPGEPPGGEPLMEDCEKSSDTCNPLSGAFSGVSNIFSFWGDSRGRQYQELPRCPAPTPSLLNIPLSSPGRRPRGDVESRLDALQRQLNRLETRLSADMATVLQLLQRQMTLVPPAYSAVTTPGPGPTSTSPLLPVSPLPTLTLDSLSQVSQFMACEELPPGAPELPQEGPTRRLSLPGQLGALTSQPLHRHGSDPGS
How it was run: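 In hERG-transduced U2OS cells, dye-loaded for 1 hr at room temperature in dark, test compounds incubated 10 min at 37 °C before thallium stimulation. AC50 values derived by Hill modelling of concentration-response.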

[2] = biological target: Luciferin 4-monooxygenase (Photinus pyralis) (UniProt P08659); assay: Biochemical firefly luciferase enzyme assay for NPC (AID 624030); also: nearly all actives have a fitted effect of over 70% in size; also: potency is read from the fitted curve at half-maximal effect
Sequence of Luciferin 4-monooxygenase (Photinus pyralis) (P08659 whole entry, looked up): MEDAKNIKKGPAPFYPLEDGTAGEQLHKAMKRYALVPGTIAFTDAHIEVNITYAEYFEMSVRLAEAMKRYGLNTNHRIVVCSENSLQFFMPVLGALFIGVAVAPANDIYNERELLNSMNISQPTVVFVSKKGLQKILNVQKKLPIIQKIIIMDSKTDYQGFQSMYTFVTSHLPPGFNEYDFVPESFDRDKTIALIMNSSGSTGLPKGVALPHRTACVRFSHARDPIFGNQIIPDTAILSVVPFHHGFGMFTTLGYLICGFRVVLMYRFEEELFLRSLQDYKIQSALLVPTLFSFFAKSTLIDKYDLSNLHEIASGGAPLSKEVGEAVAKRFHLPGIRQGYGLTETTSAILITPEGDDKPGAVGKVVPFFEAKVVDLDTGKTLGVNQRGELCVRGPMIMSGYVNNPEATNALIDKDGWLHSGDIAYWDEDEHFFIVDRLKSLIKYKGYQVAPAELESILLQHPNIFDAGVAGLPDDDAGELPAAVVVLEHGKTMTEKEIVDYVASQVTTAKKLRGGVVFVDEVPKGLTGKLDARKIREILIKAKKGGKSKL
How it was run: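 Purified P. pyralis luciferase at 10 nM in 50 mM Tris Acetate (final), luminescence read within 5 minutes of enzyme addition to compounds. Activity normalised to PTC124 versus DMSO; concentration-response curves classed by r2, magnitude and activity.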

[3] = S16 Schwann cell viability assay (CellTiter-Glo assay) (AID 624031);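 also: cellular ATP luminescence as a viability measure; plate controls were DMSO-treated cells for no effect and cell-free wells for full effect; nearly all actives have a fitted effect of over 70% in size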
How it was run: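 Native S16 rat Schwann cells, 500-750 cells/well in DMEM with 10% FBS, dosed with compound after overnight culture and incubated 24h at 37 degree Celsius/5% CO2. Viability by CellTiter-Glo luminescence; % activity normalized to no-cell wells and DMSO-treated cells.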

[4] = S16 Schwann cell PMP22 intronic element firefly luciferase assay (AID 624032); also: nearly all actives have a fitted effect of over 30% in size; also: potency is read from the fitted curve at half-maximal effect
How it was run: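 Rat S16 Schwann cells stably carrying firefly luciferase driven by a PMP22 intronic element, in 10% FBS, treated 24 h at 37 C. ONE-Glo luminescence normalized to PTC124 control and DMSO (0%); curves classed by r2, magnitude and activity.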

[5] = biological target: Glutaminase kidney isoform, mitochondrial (Homo sapiens) (UniProt O94925); assay: qHTS for Inhibitors of Glutaminase (GLS): LOPAC Validation (AID 624146); also: nearly all actives have a fitted effect of over 60% in size; also: potency is read from the fitted curve at half-maximal effect
Sequence of Glutaminase kidney isoform, mitochondrial (Homo sapiens) (O94925 whole entry, looked up, canonical isoform): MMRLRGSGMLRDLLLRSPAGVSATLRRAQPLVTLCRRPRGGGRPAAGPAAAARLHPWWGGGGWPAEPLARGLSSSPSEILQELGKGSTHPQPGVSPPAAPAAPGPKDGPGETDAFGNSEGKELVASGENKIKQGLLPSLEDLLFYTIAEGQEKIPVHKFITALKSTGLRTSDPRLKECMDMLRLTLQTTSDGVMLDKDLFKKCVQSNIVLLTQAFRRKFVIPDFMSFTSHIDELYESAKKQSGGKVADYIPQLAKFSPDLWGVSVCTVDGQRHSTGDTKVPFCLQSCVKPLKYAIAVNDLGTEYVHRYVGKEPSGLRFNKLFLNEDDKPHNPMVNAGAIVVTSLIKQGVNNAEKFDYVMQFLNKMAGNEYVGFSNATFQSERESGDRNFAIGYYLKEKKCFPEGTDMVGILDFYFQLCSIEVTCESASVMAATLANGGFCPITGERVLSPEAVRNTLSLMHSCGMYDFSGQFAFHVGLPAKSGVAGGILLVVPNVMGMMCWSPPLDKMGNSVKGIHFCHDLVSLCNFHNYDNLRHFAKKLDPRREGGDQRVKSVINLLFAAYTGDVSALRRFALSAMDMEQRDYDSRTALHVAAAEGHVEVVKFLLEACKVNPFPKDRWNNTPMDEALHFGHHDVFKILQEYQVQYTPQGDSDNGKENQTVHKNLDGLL
How it was run: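 Assay buffer: 45 mM KH2PO4 pH 8.2, 0.02% Tween-20. hKGA acts on L-glutamine (1 mM solution added); product glutamate is reported by an oxidase/peroxidase Amplex Red coupling, with fluorescence taken at baseline and 30 min.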

[6] = qHTS of Trypanosoma Brucei Inhibitors: LOPAC Validation (AID 624147); also: 0% is about no effect
How it was run: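 Luminescent Kinase-Glo Plus end-point after 45 min room-temperature reaction of T. brucei pyruvate kinase started with 130 uM ADP (final). Buffer TEA 50 mM pH 7.2 with KCl, MgCl2, BSA, Tween-20; titration-based qHTS with fitted concentration-effect curves.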

[7] = biological target: Glucagon-like peptide 1 receptor (Homo sapiens) (UniProt P43220); assay: qHTS of GLP-1 Receptor Agonists: LOPAC Validation (AID 624148);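 also: 0% is about no effect; higher luminescence signal means agonism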
Sequence of Glucagon-like peptide 1 receptor (Homo sapiens) (P43220 whole entry, looked up): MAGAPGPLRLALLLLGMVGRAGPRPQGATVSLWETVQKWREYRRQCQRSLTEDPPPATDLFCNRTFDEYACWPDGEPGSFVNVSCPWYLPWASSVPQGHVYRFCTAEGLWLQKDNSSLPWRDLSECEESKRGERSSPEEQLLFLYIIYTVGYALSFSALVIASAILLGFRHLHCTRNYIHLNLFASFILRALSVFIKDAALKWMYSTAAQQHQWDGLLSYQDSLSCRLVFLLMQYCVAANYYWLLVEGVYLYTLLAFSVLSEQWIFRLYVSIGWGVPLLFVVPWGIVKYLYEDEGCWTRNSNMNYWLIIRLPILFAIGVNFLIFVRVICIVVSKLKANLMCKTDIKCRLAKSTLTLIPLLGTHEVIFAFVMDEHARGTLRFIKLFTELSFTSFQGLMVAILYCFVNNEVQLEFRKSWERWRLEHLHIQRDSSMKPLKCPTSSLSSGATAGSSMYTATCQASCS
How it was run: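 HEK293 cells stably co-expressing GLP-1R and a cAMP-responsive luciferase reporter, plated 12 hours before compound, then incubated 4-6 hr at 37 deg C. Luminescence read 12 min after detection reagent.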

[8] = qHTS of Nrf2 Activators: LOPAC Validation (AID 624149); also: 0% is about no effect
How it was run: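 AREc32_Fluc cells, 1000/well, OPTI-MEM + 5% FBS, o/n 37 deg C 5% CO2; compound pin-transfer, 24 hr 37 deg C; Steady-Glo 30 min RT, luminescence read.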

[9] = HTS Assay for Allosteric Antagonists of the Human D2 Dopamine Receptor: Hit Validation in HTRF (AID 624455); also: potency is read from the fitted curve at half-maximal effect
How it was run: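 HTRF read-out; cells stably expressing D1 receptor; hits scored for inhibition of D1-mediated response. Primary screen: calcium flux, force-coupled inducible Hek293 Trex D2 line, antagonism vs EC80 dopamine.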

[10] = qHTS assay for small molecule agonists of the antioxidant response element (ARE) signaling pathway (AID 651741; active = well fitted activation curve with a large enough effect in the signal ratio; the % refers to the signal ratio; also: potency is read from the fitted curve at half-maximal effect; as to activation: % of control where 0% means no effect)
How it was run: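 HepG2 ARE-bla reporter cells, 2,000/well; 5 h settle at 37 C/5% CO2; compound pin transfer (23 nL, DMSO); 16 h at 37 C; LiveBLAzer B/G FRET substrate, 2 h RT; fluorescence intensity read.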

[11] = qHTS assay for small molecule activators of the p53 signaling pathway (AID 651743; active = well fitted activation curve with a large enough effect in the signal ratio, not every such curve was filed as active; the % refers to the signal ratio; also: potency is read from the fitted curve at half-maximal effect; as to activation: % of control where 0% means no effect); details: HCT-116 p53RE-bla, beta-lactamase FRET ratio, 16 h; activation: stronger effect = higher value
How it was run: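 Reporter: beta-lactamase driven by p53 response elements, stably integrated in HCT-116 cells. Cells seeded at 4,000/well, 5 h preincubation, compound (DMSO) 16 h at 37 C; B/G FRET substrate 2 h RT; fluorescence intensity read.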

[12] = S16 Schwann cell PMP22 intronic element beta-lactamase assay (AID 624044; calls by dose curve;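 also: 0% = DMSO and -100% = potassium clavulanate positive control; nearly all actives have a fitted effect of over 15% in size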)
How it was run: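 Beta-lactamase reporter under a PMP22 intronic regulatory element in stable S16 rat Schwann cells; 24 h compound exposure. 460 nm blue signal normalized between DMSO (0%) and potassium clavulanate, with 535 nm FRET tracking viability; curves classed by r2 and response.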

[13] = qHTS assay for small molecule activators of the nuclear factor-kappa B (NF-kB) signaling pathway (AID 651749; active = well fitted activation curve with a large enough effect in the signal ratio; the % refers to the signal ratio; also: % of control where 0% means no effect); details: NF-kB-bla ME-180 cells, beta-lactamase FRET ratio, 16 h; stronger effect = higher value
How it was run: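 NF-kB-bla ME-180 cells, 2,000/well; 23 nL compound or DMSO pinned; 16 hr, 37C/5% CO2; beta-lactamase FRET read-out.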

[14] = Cytotoxicity counterscreen for NFkB agonists and antagonists (AID 624476); also: % is scaled to controls: 0 for no effect and ±100 for the full control effect
[15] = qHTS Assay for Identification of Small Molecule Agonists for NFkB Signaling Pathway. (AID 624478);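 also: compounds tested together with TNF alpha at its EC50 of 10 pM; 0% is about no effect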
How it was run: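 Read-out: 460/530 nm emission at 405 nm excitation after 2 h LiveBLAzer loading; ME-180 NFkB-bla reporter cells exposed 5 h at 37 C to compounds with 10 pM TNF alpha final.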

[16] = qHTS Assay for Identification of Small Molecule Antagonists for NFkB Signaling Pathway. (AID 624479; calls by dose curve;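 also: pathway stimulated with TNF alpha; % is scaled to controls: 0 for no effect and ±100 for the full control effect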)
[17] = Cell Proliferation Assay against the TMD8 Cell Line (AID 651645); details: TMD8 DLBCL cell line proliferation/viability; at 46.1 µM (top of the series);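 also: cells exposed to compound for 48 h before reading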
How it was run: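 TMD8 ABC DLBCL cells, 500 per well in phenol red-free RPMI with 5% FBS, were treated with compound by pin transfer and incubated 48 hours at 37C, 5% CO2. Viability was read by CellTiter-Glo luminescence, normalised to DMSO (100%) and 9.2 uM bortezomib (0%).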

[18] = Cell Proliferation Assay against the HBL1 Cell Line (AID 651646); details: HBL1 DLBCL cells; at 46.1 µM (top of the series);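 also: cells exposed to compound for 48 h before reading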
How it was run: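 HBL1, 500 cells/well, RPMI no phenol red + 5% FBS; cpd pinned, 48 h 37C/5% CO2; CellTiter-Glo, 15 min RT, luminescence. % activity: DMSO = 100%, bortezomib 9.2 uM final = 0%.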

[19] = Cell Proliferation Assay against the TMD8 Cell Line (Caspase readout at 8 hrs) (AID 651713);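 also: 0% = DMSO and 100% = 9.2 µM bortezomib caspase signal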
How it was run: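 Apoptosis readout: caspase 3/7 luminescence (Caspase-Glo), 15 min RT. Cells: TMD8, 500/well, RPMI + 5% FBS, no phenol red. Exposure 8 h, 37C. % activity vs DMSO = 0, bortezomib 9.2 uM final = 100.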

CCCC(C)(COC(N)=O)COC(=O)NC(C)C (stereo not drawn)
inactive: Potency [1] | Potency [2] | Potency [3] | Potency [4] | Potency [5] | outcome [6] | outcome [7] | outcome [8] | Potency [9] | Potency [10] | activation [11] 1.85% and -3%

CCN(CC)CCOC(=O)C(O)(c1ccccc1)c1ccccc1
active: Potency [1] 15.8 µM
inactive: Potency [2] | Potency [3] | Potency [12]

CC1OC(C)OC(C)O1 (stereo not drawn)
inactive: Potency [1] | Potency [2] | Potency [3] | Potency [4] | Potency [12]

NCC1(CC(=O)O)CCCCC1
inactive: Potency [1] | Potency [2] | Potency [3] | Potency [4] | Potency [5] | outcome [6] | outcome [7] | outcome [8] | Potency [9]

COc1ccc(C(CN(C)C)C2(O)CCCCC2)cc1 (stereo not drawn)
inactive: Potency [1] | Potency [2] | Potency [3] | Potency [4] | Potency [5] | outcome [6] | outcome [7] | outcome [8]

CC[C@@H](CO)NC(=O)[C@@H]1C=C2c3cccc4[nH]cc(c34)C[C@H]2N(C)C1
inactive: Potency [1] | Potency [2] | Potency [3] | Potency [12] | outcome [6] | outcome [7] | outcome [8]
active: Potency [9] 0.0052 µM

Nc1ccncc1
inactive: Potency [1] | Potency [2] | Potency [3] | Potency [4] | Potency [5] | outcome [6] | outcome [7] | outcome [8] | Potency [9] | Potency [10] | activation [11] 2.37% | activation [13] -0.507%

Cn1c(CCCC(=O)O)nc2cc(N(CCCl)CCCl)ccc21
active: Potency [4] 1.02 µM
inactive: Potency [1] | Potency [2] | Potency [3] | Potency [14] | outcome [15] | Potency [16] | Potency [19]
108%: viability, percent of control [18]
95.4%: viability (% of control) [17]

CN1C(=S)CN=C(c2ccccc2)c2cc(Cl)ccc21
inactive: Potency [1] | Potency [2] | Potency [3] | Potency [4] | Potency [12]

CCCN1CCC[C@@H]2Cc3[nH]ncc3C[C@H]21
inactive: Potency [2] | Potency [3] | Potency [4] | Potency [5] | outcome [6] | outcome [7] | outcome [8]

O=c1[nH]c2ccccc2n1C1CCN(CCCC(c2ccc(F)cc2)c2ccc(F)cc2)CC1
inactive: Potency [2] | Potency [5] | outcome [6] | outcome [7] | outcome [8] | Potency [9]

NCCc1cc(O)c(O)cc1O
inactive: Potency [1] | Potency [3] | Potency [4] | Potency [12]

CC(CCc1ccccc1)NC(C)C(O)c1ccc(O)cc1 (stereo not drawn)
active: Potency [1] 7.08 µM and 2 µM
inactive: Potency [2] | Potency [3] | outcome [6] | outcome [8] | Potency [9]

O=c1[nH]c2ccccc2n1CCCN1CCC(n2c(=O)[nH]c3cc(Cl)ccc32)CC1
inactive: Potency [2] | Potency [5] | outcome [6] | outcome [7] | outcome [8] | Potency [9]
active: Potency [4] 36.1 µM

O=C(O)c1ccc2[nH]cc(CCCCN3CC=C(c4ccccc4)CC3)c2c1
inactive: Potency [1] | Potency [2] | Potency [4]

C=C(C)[C@H]1Cc2c(ccc3c2O[C@@H]2COc4cc(OC)c(OC)cc4[C@@H]2C3=O)O1
active: Potency [5] 11.2 µM
inactive: Potency [1] | Potency [2] | Potency [3] | outcome [6] | outcome [7] | outcome [8] | Potency [9] | activation [13] 7.78%

CC(=O)Oc1ccccc1C(=O)Nc1ncc([N+](=O)[O-])s1
active: Potency [2] 0.721 µM | Potency [10] 18.8 µM | Potency [11] 12.6 µM
inactive: Potency [4]

OCCOc1ccccc1
inactive: Potency [1] | Potency [2] | Potency [4] | Potency [10] | activation [11] -4.8% and -3.64%

Cc1cccc(C)c1NC(=O)CN1CCCC1=O
inactive: Potency [2] | Potency [5] | outcome [6] | outcome [7] | outcome [8] | Potency [9]

N#CC(C#N)=Cc1ccc(O)c(O)c1
inactive: Potency [1] | Potency [2] | Potency [3] | outcome [6] | outcome [7] | outcome [8] | Potency [9]
active: Potency [5] 0.355 µM

Cc1ccc2c(n1)Oc1ccc(C(C)C(=O)OCC(=O)N(C)C)cc1C2 (stereo not drawn)
active: Potency [2] 14.4 µM

Oc1cccc2cccnc12
active: Potency [10] 37.6 µM and 66.8 µM
inactive: Potency [1] | Potency [2] | Potency [4] | activation [11] -0.845% and 2.31%
